Here are results for 31 compounds from PubChem BioAssay (NCATS).

Assay [1] has as its target Cytochrome P450 3A7 (Homo sapiens) (UniProt P24462). In words: Cytochrome P450 family 3 subfamily A member 7 (CYP3A7) small molecule antagonists: luciferase biochemical qHTS assay (AID 1963596). Note: % is set by controls: 0 for no effect and ±100 for the full control effect; nearly all actives have a fitted effect of over 40% in size. The method, boiled down:
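Enzyme-substrate mix + cpd (DMSO), 10 min RT; + NADPH regen system, 1 h RT; + luciferin detection reagent, 20 min RT; luminescence read. Proluciferin substrate, P450-Glo format, 1536-well qHTS.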
(qHTS replaces the single test concentration by a dilution series.)

Assay [2] is described as follows: Viability qHTS for spleen associated tyrosine kinase inhibitor (SYKi) naive MV4-11 cells (AID 1963823). Note: nearly all actives have a fitted effect of over 40% in size. Note: potency is the fitted concentration of half-maximal effect. The method, boiled down: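 Seeding of 500 SYKi-naive MV4-11 cells per well onto pre-dispensed compounds preceded a 72 hr incubation at 37 C. Luminescent CellTiter-Glo signal, read after 10 min at room temperature, reflected viable cells.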
The nature of assay [3]: Viability qHTS for spleen associated tyrosine kinase inhibitor (SYKi) drug resistant MV4-11 cells (AID 1963824). Note: nearly all actives have a fitted effect of over 35% in size. Note: potency is the fitted concentration of half-maximal effect. The method, boiled down:
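SYK inhibitor-resistant MV4-11 AML cells, 500 per well, added to predispensed compounds and incubated 72 hr at 37 C, 5% CO2. Viability measured by CellTiter-Glo luminescence after 10 min at room temperature.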

Assay [4] in a line: Cellular viability qHTS for adrenocortical cancer (ACC) cell line SW-13 (AID 1963989).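 For activity (max response): cells grown in serum-free medium with ITS supplement; % is set by controls: 0 for no effect and ±100 for the full control effect.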 Note: nearly all actives have a fitted effect of over 65% in size. Note: potency is the fitted concentration of half-maximal effect. Conditions: SW-13 ACC cells viability, CellTiter-Glo, 48 h; activity (max response): hits give low values. Put shortly: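 48 h treatment, SW-13 in ITS/DMEM serum-free; doses up to 46 uM; readout CellTiter-Glo luminescence; curve fit four-parameter logistic.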
A short description of assay [5]: Cellular viability qHTS for adrenocortical cancer (ACC) cell line NCI-H295R (AID 1963990).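 For activity change, negative = viability loss: 0% = DMSO only wells and -100% = full killing with cytotoxic reference compound.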 Note: nearly all actives have a fitted effect of over 60% in size. Note: potency is the fitted concentration of half-maximal effect. Put shortly:
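Compound titrations (up to 46 uM final) are applied to NCI-H295R cultures for 48 h at 37C. Viable cell number is estimated by CellTiter-Glo signal, normalised to DMSO and doxorubicin controls.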

The structures appear in SMILES notation. Values joined by “and” are separate entries in the source; they are usually repeats but may differ in a detail not shown here. Identical values can stand only once. Records with an inconclusive call do not appear. Unmarked numbers belong to inactive results. Active and inactive are the calls of the source. Calls come from the whole dose curve; as a rule, active = well fitted curve in the direction sought with a large enough effect; inconclusive = small, poorly fitted or top-dose-only effect, or another doubt; inactive = no such curve, though single readings can be large; an effect the other way counts as inactive or inconclusive.

Sequence of Cytochrome P450 3A7 (Homo sapiens) (P24462 whole entry, looked up): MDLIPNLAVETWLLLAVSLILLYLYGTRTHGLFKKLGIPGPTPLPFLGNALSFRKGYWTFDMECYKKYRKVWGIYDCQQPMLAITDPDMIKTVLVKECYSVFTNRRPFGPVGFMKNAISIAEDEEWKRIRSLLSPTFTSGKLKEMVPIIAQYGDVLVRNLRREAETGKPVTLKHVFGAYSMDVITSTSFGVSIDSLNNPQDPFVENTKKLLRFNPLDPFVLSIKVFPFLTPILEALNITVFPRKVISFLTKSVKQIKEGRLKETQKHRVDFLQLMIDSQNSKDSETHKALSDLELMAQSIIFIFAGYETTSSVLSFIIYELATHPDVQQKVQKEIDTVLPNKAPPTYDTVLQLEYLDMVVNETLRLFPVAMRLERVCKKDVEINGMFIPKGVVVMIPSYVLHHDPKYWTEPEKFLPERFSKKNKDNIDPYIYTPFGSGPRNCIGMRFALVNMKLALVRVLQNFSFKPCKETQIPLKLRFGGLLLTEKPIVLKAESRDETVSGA

On to `[O-][n+]1cccc(/C(Cl)=N/OC[C@@H](O)CN2CCCCC2)c1`, for which the Potency result in assay [1], in assay [2], in assay [3] and in assay [5] was “inactive” in each case. In addition, in assay [4], the activity (max response) was 9.86%.
As to `OCCN1C[C@H](O)[C@@H](O)[C@H](O)[C@H]1CO`, the Potency result in assay [1], in assay [2], in assay [3] and in assay [5] was “inactive” each time. For the same compound, the activity (max response) in assay [4] is 9.26% and -11.1%.
As to `O=C1O[C@H]([C@@H](O)CO)C(O)=C1O`, the Potency result in assay [1], in assay [2], in assay [3] and in assay [5] was “inactive” in each case. In addition, the activity (max response) in assay [4] was 0.904%.
With `CCOc1ccccc1OCC1CNCCO1` (stereo not given), the Potency entry in assay [1], in assay [2], in assay [3] and in assay [5] was “inactive” in each case. In addition, the activity (max response) in assay [4] is -0.481%.
Take `O=C(NCCCN1CCOCC1)c1ccc(Cl)cc1`: the Potency result in assay [1], in assay [2], in assay [3] and in assay [5] was “inactive” in each case. Moreover, in assay [4], the activity (max response) was 5.56%.
For the compound `CCCCCC[C@@H](CCC)C(=O)O`, the Potency result in assay [1], in assay [2], in assay [3] and in assay [5] was “inactive” throughout. In addition, in assay [4], the activity (max response) is 6.05%.
For `CNC(=O)c1c(I)c(NC(C)=O)c(I)c(C(=O)O)c1I`, the Potency entry in assay [1], in assay [2], in assay [3] and in assay [5] was “inactive” throughout. Further, the activity (max response) in assay [4] was 10%.
Turning to `CN1C(=O)CC[C@H]1c1cccnc1`, the Potency entry in assay [1], in assay [2], in assay [3] and in assay [5] was “inactive” throughout. Also, the activity (max response) in assay [4] is 2.26%.
On to `OCc1ccccc1O`, for which the Potency entry in assay [1], in assay [2], in assay [3] and in assay [5] was “inactive” throughout. Also, the activity (max response) in assay [4] was 6.34%.
For the compound `NC(=O)NC1NC(=O)NC1=O` (stereo not given), the Potency result in assay [1], in assay [2], in assay [3] and in assay [5] was “inactive” throughout. Further, in assay [4], the activity (max response) was 10.7%.
As for `Cc1sccc1Br`, the Potency entry in assay [1], in assay [2], in assay [3] and in assay [5] was “inactive” throughout. In assay [4], the activity (max response) is -3.04%.
Regarding `CCCCCCCCCCOc1cc2c(=O)c(C(=O)OCC)c[nH]c2cc1OCC`, the activity change, negative = inhibition in assay [1] is 9.06% [at 4.83 µM]. In addition, the viability (% of control) in assay [2] is 102% [at 4.97 µM]. Besides, the viability, % of control in assay [3] is 107% [at 4.97 µM]. The activity (max response) in assay [4] was 0.0943%. In assay [5], the activity change, negative = viability loss was -5.4% [at 3.81 µM].
For `CN1N=C(C(N)=O)CCC1=O`, the Potency entry in assay [1], in assay [2], in assay [3] and in assay [5] was “inactive” throughout. Besides, in assay [4], the activity (max response) is 11.7%.
For the compound `Cc1nn(Cc2ccccc2Cl)c(C)c1CN(C)CC(O)COc1ccc(Cl)cc1` (stereo not given), in assay [1], the Potency entry was “inactive”. Besides, the Potency in assay [2] is 14.8 µM (active); in assay [3] it was 7.42 µM (active); in assay [4] it was 25.1 µM (active); in assay [5], 17.8 µM (active).
As to `CN1CCOC(c2ccccc2)c2ccccc2C1` (stereo not given), the Potency entry in assay [1], in assay [2], in assay [3] and in assay [5] was “inactive” throughout. In addition, the activity (max response) in assay [4] is -0.385%.
As to `NC(=O)c1cn(Cc2c(F)cccc2F)nn1`, the Potency result in assay [1], in assay [2], in assay [3] and in assay [5] was “inactive” throughout. In assay [4], the activity (max response) is 10.9%.
Turning to `C=CCNC(N)=S`, the Potency result in assay [1], in assay [2], in assay [3] and in assay [5] was “inactive” each time. Moreover, the activity (max response) in assay [4] was 13%.
As for `NC(=O)N1c2ccccc2C=Cc2ccccc21`, the Potency entry in assay [1], in assay [2], in assay [3] and in assay [5] was “inactive” throughout. Also, the activity (max response) in assay [4] was 8.83%.
For the compound `CCN(CC)CCNC(=O)c1cc(S(C)(=O)=O)ccc1OC`, the Potency entry in assay [1], in assay [2], in assay [3] and in assay [5] was “inactive” each time. In assay [4], the activity (max response) was 12.2%.
Turning to `COC(=O)c1ccccc1C(=O)c1ccc(OCCN2CCCCC2)cc1`, the Potency entry in assay [1], in assay [2], in assay [3] and in assay [5] was “inactive” throughout. The activity (max response) in assay [4] is -0.425%.
Turning to `CCCN(CCC)C(=O)C(CCC(=O)O)NC(=O)c1ccccc1` (stereo not given), the Potency result in assay [1], in assay [2], in assay [3] and in assay [5] was “inactive” each time. Further, the activity (max response) in assay [4] was 0.293% and -17.2%.
Consider `CC1(C)S[C@@H]2[C@H](NC(=O)[C@H](N)c3ccccc3)C(=O)N2[C@H]1C(=O)O`, for which the Potency entry in assay [1], in assay [2], in assay [3] and in assay [5] was “inactive” throughout. The activity (max response) in assay [4] was 9.26%.
As to `CN(C)CCN1C(=O)c2ccccc2N(C)c2ccccc21`, the Potency result in assay [1], in assay [2], in assay [3] and in assay [5] was “inactive” throughout. Moreover, the activity (max response) in assay [4] was -13.1%.
As to `O=C1c2ccccc2C(=O)C1c1ccccc1`, the Potency entry in assay [1], in assay [2], in assay [3] and in assay [5] was “inactive” throughout. The activity (max response) in assay [4] was 5.96%.
On to `C[C@@H]1CC[C@@]2(OC1)O[C@H]1C[C@H]3[C@@H]4CC[C@H]5C[C@@H](O)CC[C@]5(C)[C@H]4CC(=O)[C@]3(C)[C@H]1[C@@H]2C`, for which the activity change, negative = inhibition in assay [1] is -8.63% [at 4.83 µM]. Also, the viability (% of control) in assay [2] is 83.6% [at 4.97 µM]. The viability, % of control in assay [3] is 73.5% [at 4.97 µM]. In addition, the activity (max response) in assay [4] was 5.1%. In assay [5], the activity change, negative = viability loss is -14.3% [at 3.81 µM].
For `C[C@](N)(Cc1ccc(O)cc1)C(=O)O`, the activity change, negative = inhibition in assay [1] was 1.38% [at 4.83 µM]. Further, in assay [2], the viability (% of control) was 79.1% [at 4.97 µM]. Also, in assay [3], the viability, % of control is 90.5% [at 4.97 µM]. The activity (max response) in assay [4] is -6.01%. Also, the activity change, negative = viability loss in assay [5] is -1.14% [at 3.81 µM].
Regarding `C[N+](C)(C)CC(O)CC(=O)[O-]` (stereo not given), the Potency entry in assay [1], in assay [2], in assay [3] and in assay [5] was “inactive” each time. The activity (max response) in assay [4] is -6.62%.
On to `CC(C(=O)O)c1ccc2c(c1)Cc1cccnc1O2` (stereo not given), for which the Potency result in assay [1], in assay [2], in assay [3] and in assay [5] was “inactive” each time. In addition, the activity (max response) in assay [4] is -0.725%.
For the compound `Nc1nnnn1-c1ccccc1`, the Potency entry in assay [1], in assay [2], in assay [3] and in assay [5] was “inactive” each time. For the same compound, in assay [4], the activity (max response) was 1.62%.
`NCCc1ccn[nH]1`: the Potency result in assay [1], in assay [2], in assay [3] and in assay [5] was “inactive” each time. For the same compound, in assay [4], the activity (max response) was 3.59%.
Consider `OCC(CO)N[C@H]1C[C@](O)(CO)[C@@H](O)[C@H](O)[C@H]1O`, for which the Potency entry in assay [1], in assay [2], in assay [3] and in assay [5] was “inactive” each time. For the same compound, in assay [4], the activity (max response) was 4.01%.
